This note sets out measurements from PubChem BioAssay (NCATS).

Assay [1] has as its target Cytochrome P450 3A7 (Homo sapiens) (UniProt P24462). The assay can be described thus: Cytochrome P450 family 3 subfamily A member 7 (CYP3A7) small molecule antagonists: luciferase biochemical qHTS assay (AID 1963596). Further: nearly all actives have a fitted effect of over 40% in size. Further: potency means the concentration at half of the fitted maximal effect. Summed up:
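Luminescence from luciferin released by CYP3A7 from a proluciferin substrate, read 20 min after detection reagent. Compound and enzyme-substrate mix sat 10 min before NADPH regeneration solution; reaction ran 1 h at room temperature.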
In general terms: qHTS replaces the single test concentration by a dilution series.

Assay [2] is described as follows: Viability qHTS for spleen associated tyrosine kinase inhibitor (SYKi) naive MV4-11 cells (AID 1963823). Further: nearly all actives have a fitted effect of over 40% in size. Further: potency means the concentration at half of the fitted maximal effect. Summed up:
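Seeding of 500 SYKi-naive MV4-11 cells per well onto pre-dispensed compounds preceded a 72 hr incubation at 37 C. Luminescent CellTiter-Glo signal, read after 10 min at room temperature, reflected viable cells.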

The nature of assay [3]: Viability qHTS for spleen associated tyrosine kinase inhibitor (SYKi) drug resistant MV4-11 cells (AID 1963824). Further: nearly all actives have a fitted effect of over 35% in size. Further: potency means the concentration at half of the fitted maximal effect. Summed up: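 SYK-inhibitor-resistant MV4-11 AML cells were seeded at 500 per well onto compound and cultured 72 hours (37 °C, 5% CO2). CellTiter-Glo was then added, and after 10 min at room temperature, luminescence gave viability.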
The nature of assay [4]: Quantitative highthroughput screen to assess conditional lethalithy of NOMO1 cells grown in RPMI1640 with untreated serum (RPMI+s) (AID 1963876). Further: nearly all actives have a fitted effect of over 35% in size. Further: potency means the concentration at half of the fitted maximal effect.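 On Viability: 100% = DMSO wells and 0% = empty wells without cells.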 Summed up:
(§1)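 Each medium arm—HPLM with 10% dialyzed FBS, or RPMI1640 with 5 mM glucose and 10% untreated or dialyzed FBS—was screened against an 11-point, 3-fold compound titration for 48 h at 37 °C, with CellTiter-Glo luminescence as endpoint.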

Assay [5] is described as follows: Quantitative highthroughput screen to assess conditional lethalithy of NOMO1 cells grown in RPMI1640 with dialyzed fetal bovine serum (RPMI+ds) (AID 1963877). Further: nearly all actives have a fitted effect of over 30% in size. Further: potency means the concentration at half of the fitted maximal effect.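 On Viability: series mostly up to about 46 µM; 100% = DMSO control wells and 0% = empty wells.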 Summed up: as §1
Assay [6] can be described thus: Quantitative highthroughput screen to assess conditional lethalithy of P12 Ichikawa cells grown in Human Plasma-Like Medium with dialyzed fetal bovine serum (HPLM+ds) (AID 1963879). Further: nearly all actives have a fitted effect of over 35% in size. Further: potency means the concentration at half of the fitted maximal effect. On Viability: series mostly up to about 46 µM. Particulars: Potency: viability. Summed up:
as §1

Assay [7] in a line: Quantitative highthroughput screen to assess conditional lethalithy of P12 Ichikawa cells grown in RPMI1640 with dialyzed fetal bovine serum (RPMI+ds) (AID 1963880). Further: nearly all actives have a fitted effect of over 35% in size. Further: potency means the concentration at half of the fitted maximal effect.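 On Viability: 100% = DMSO wells and 0% = empty wells on each plate.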 Particulars: Potency: P12-Ichikawa viability. Summed up:
as §1

Assay [8] in a line: Quantitative highthroughput screen to assess conditional lethalithy of P12 Ichikawa cells grown in RPMI1640 with untreated serum (RPMI+s) (AID 1963881). Further: nearly all actives have a fitted effect of over 35% in size. Further: potency means the concentration at half of the fitted maximal effect.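 On Viability: series mostly up to about 46 µM; 100% = DMSO wells and 0% = empty wells without cells.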 Conditions: Potency: viability. Summed up:
as §1

Assay [9] in a line: Quantitative highthroughput screen to assess conditional lethalithy of SEM cells grown in Human Plasma-Like Medium with dialyzed fetal bovine serum (HPLM+ds) (AID 1963882). Further: nearly all actives have a fitted effect of over 35% in size. Further: potency means the concentration at half of the fitted maximal effect. On Viability: series mostly up to about 46 µM. Summed up: as §1
A short description of assay [10]: Quantitative highthroughput screen to assess conditional lethalithy of SEM cells grown in RPMI1640 with dialyzed fetal bovine serum (RPMI+ds) (AID 1963884). Further: nearly all actives have a fitted effect of over 35% in size. Further: potency means the concentration at half of the fitted maximal effect.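 On Viability: series mostly up to about 46 µM; 100% = DMSO control wells and 0% = empty wells without cells.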 Summed up: as §1
A short description of assay [11]: Cellular viability qHTS for adrenocortical cancer (ACC) cell line SW-13 (AID 1963989). Further: nearly all actives have a fitted effect of over 65% in size. Further: potency means the concentration at half of the fitted maximal effect.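 On activity (max response): cells grown in serum-free medium with ITS supplement; on the % scale 0 is the no-effect control and ±100 the full control effect.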 Particulars: SW-13 ACC cells viability, CellTiter-Glo, 48 h; activity (max response): active compounds read low. Summed up:
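48 h treatment, SW-13 in ITS/DMEM serum-free; doses up to 46 uM; readout CellTiter-Glo luminescence; curve fit four-parameter logistic.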

A short description of assay [12]: Cellular viability qHTS for adrenocortical cancer (ACC) cell line NCI-H295R (AID 1963990). Further: nearly all actives have a fitted effect of over 60% in size. Further: potency means the concentration at half of the fitted maximal effect. Summed up:
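Compound titrations (up to 46 uM final) are applied to NCI-H295R cultures for 48 h at 37C. Viable cell number is estimated by CellTiter-Glo signal, normalised to DMSO and doxorubicin controls.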

Assay [13] is described as follows: Quantitative highthroughput screen to assess conditional lethalithy of SEM cells grown in RPMI1640 with unreated serum (RPMI+s) (AID 1963883). Further: nearly all actives have a fitted effect of over 35% in size. Further: potency means the concentration at half of the fitted maximal effect.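 On Viability: 100% = DMSO wells and 0% = empty wells without cells.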 Summed up: as §1
Assay [14] can be described thus: Quantitative highthroughput screen to assess conditional lethalithy of NOMO1 cells grown in Human Plasma-Like Medium with dialyzed fetal bovine serum (HPLM+ds) (AID 1963878). Summed up: as §1

Structures are written as SMILES. Several values for one entry are separate records, joined by “and”; a condition that tells them apart may be missing. Equal entries are not always repeated. Results filed as inconclusive are left out. Activity calls are given as the source filed them. The call rests on the fitted dose curve; in most records, active means well fitted curve in the direction sought with a large enough effect; inconclusive means small, poorly fitted or top-dose-only effect, or another doubt; inactive means no such curve, though single readings can be large; an effect the other way counts as inactive or inconclusive.

Sequence of Cytochrome P450 3A7 (Homo sapiens) (P24462 whole entry, looked up): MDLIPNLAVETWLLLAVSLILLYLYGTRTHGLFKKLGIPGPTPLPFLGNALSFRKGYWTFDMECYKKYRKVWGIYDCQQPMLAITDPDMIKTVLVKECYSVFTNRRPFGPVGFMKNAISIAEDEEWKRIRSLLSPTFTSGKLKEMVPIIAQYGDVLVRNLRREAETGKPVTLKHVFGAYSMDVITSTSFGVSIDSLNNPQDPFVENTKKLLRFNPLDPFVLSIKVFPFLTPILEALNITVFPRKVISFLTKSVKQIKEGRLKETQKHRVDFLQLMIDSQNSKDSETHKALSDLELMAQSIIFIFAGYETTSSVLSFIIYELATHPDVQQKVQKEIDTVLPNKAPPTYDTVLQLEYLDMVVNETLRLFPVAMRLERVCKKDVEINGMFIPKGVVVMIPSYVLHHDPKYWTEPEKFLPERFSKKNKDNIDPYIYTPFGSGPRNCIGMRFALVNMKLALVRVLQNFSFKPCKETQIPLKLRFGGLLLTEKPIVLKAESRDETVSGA

`C=CCn1c(=O)c2cnc(Nc3ccc(N4CCN(C)CC4)cc3)nc2n1-c1cccc(C(C)(C)O)n1`: the Potency in [1] was 10000 nM (active); in [2] it was 525 nM (active); in assay [3] it was 259 nM (active) and 372 nM (active); in [4], 1050 nM (active); in [5], 418 nM (active); in [6], 1050 nM (active). Besides, the Potency was 1870 nM (active) in [7]; 2640 nM (active) in [8]; 235 nM (active) in assay [9]; 148 nM (active) in assay [10]; 3.55 µM (active) in assay [11]; 1 µM (active) in assay [12].

Regarding `COc1cc(Nc2c(C#N)cnc3cc(OCCCN4CCN(C)CC4)c(OC)cc23)c(Cl)cc1Cl`, the Potency is 15500 nM (active) in assay [1]; 944 nM (active) and 1.3 µM (active) and 1.18 µM (active) in assay [2]; 944 nM (active) and 1.16 µM (active) and 590 nM (active) in assay [3]; 7430 nM (active) in assay [4]; 8330 nM (active) in [5]; 3720 nM (active) in assay [6]. The Potency in [7] was 5260 nM (active); in [8], 4690 nM (active); in assay [9], 1660 nM (active); in assay [13], 1870 nM (active); in [10], 2350 nM (active); in [11], 4.61 µM (active) and 2 µM (active). Further, the Potency in assay [12] is 4.61 µM (active) and 3.55 µM (active).

Regarding `CCC(C)(Oc1ccc(C2(c3ccc(OC(C)(CC)C(=O)O)cc3)CCCCC2)cc1)C(=O)O` (stereo not drawn), the Potency result in assay [1], in assay [2], in assay [3], in assay [4], in assay [14] and in assay [6] was “inactive” each time. In addition, the Potency result in assay [7], in assay [8], in assay [9], in assay [13], in assay [10] and in assay [12] was “inactive” in each case. Moreover, the activity (max response) in assay [11] is -4.64% (inactive) and -4.83% (inactive).

As to `CN(C)c1nc(Cc2ccc(NC(=O)c3ccc(C(F)(F)F)cc3)cc2)nc(N(C)C)c1CC(=O)O`, the Potency entry in [1], in assay [2], in assay [3], in assay [4], in assay [5] and in [14] was “inactive” throughout. Further, the Potency result in assay [7], in assay [8], in [9] and in assay [13] was “inactive” throughout.
